High-throughput results from PubChem.
Hits are enriched below; roughly 6.3% of the tested compounds scored in any of these assays.
VP16 counter = inhibits Gal4-VP16 luciferase reporter, ROR gamma counter-screen. Drosophila S2 Gal4-VP16 UAS-luciferase, luminescence, 20 h. Potency, µM (series often up to 53.6 µM), inactives show at the highest dose activity, negative = inhibition, actives largely listed as inhibitors. actives 3.5% (n = 310,000);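 further: Gal4-VP16 expression switched on by copper sulfate through the metallothionein promoter; on the % scale 0 is the no-effect control and ±100 the full control effect; nearly all actives have a fitted effect of over 50% in size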
HepG2 tox = kills HepG2 cells in TGF-b inhibitor counter-screen; HepG2 CAGA-GFP viability, ATP luminescence, 18 h; Potency, µM (top dose mostly 46.1 µM), inactives show top-dose activity change, negative = cytotoxicity, usual class: cytotoxic; actives 0.76% (n = 410,000)
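CellTiter-Glo luminescence gave cytotoxicity after 18 hours at 37 degrees C. The cells were HepG2 CAGA-GFP in 1% FBS DMEM, stimulated with 500 pg/mL TGF-beta after compound addition. %Activity was normalised to no-cell wells (complete cell-killing) and DMSO (no toxicity), and curves were fitted and classified.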
ATXN viability = cell viability loss in ATXN counter-screen; S2 cells (HEK-293 line with an ATXN2-luciferase reporter) viability, CellTiter-Fluor protease fluorescence, 24 h; Potency, µM (top dose mostly 56.7 µM), actives largely listed as cytotoxic; actives 0.49% (n = 400,000); AID 651635; further: nearly all actives have a fitted effect of over 40% in size
ATXN2 expr inh = reduces ATXN2 reporter expression in HEK-293 cells; HEK-293 ATXN2-luciferase reporter, luminescence, 24 h; Potency, µM (highest dose often 57 µM), without a hit: top-dose activity change, negative = inhibition, most hits filed as inhibitors; actives 0.72% (n = 360,000); AID 1745845; further: on the % scale 0 is the no-effect control and ±100 the full control effect; nearly all actives have a fitted effect of over 55% in size
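ATXN2-luciferase reporter cells (luciferase flanked by upstream and downstream ATXN2 gene portions) were treated 24 h at 37 °C with compounds at up to 57 uM. SteadyGlo luminescence gave expression; GF-AFC fluorescence gave viability.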
TGFb inhibitor = inhibitors of TGF-b signaling. actives 1.2% (n = 410,000). AID 588855. HepG2 CAGA-GFP TGF-b/SMAD3 reporter, GFP fluorescence, 18 h; TGF-beta stimulated, 500 pg/mL final. Potency, µM (series often up to 46.1 µM), for the others: at the highest dose activity, negative = inhibition, most hits filed as inhibitors; further: on the % scale 0 is the no-effect control and ±100 the full control effect; nearly all actives have a fitted effect of over 65% in size
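HEPG2 CAGA-GFP reporter cells (1000/well, DMEM with 1% FBS) received compounds, then recombinant TGF-beta at 500 pg/mL final for 18 hours at 37 degrees C. Per-cell GFP summed per well was normalised to unstimulated and stimulated DMSO controls before curve fitting.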
RORgamma inh = blocks mouse ROR gamma transcriptional activity | actives 5.4% (n = 310,000) | P51450 | AID 2551 | Potency, µM (top dose mostly 53.6 µM), for the others: top-dose activity change, negative = inhibition, most hits filed as inhibitors | Drosophila S2 Gal4-RORgamma UAS-luciferase reporter, 20 h; further: on the % scale 0 is the no-effect control and ±100 the full control effect; nearly all actives have a fitted effect of over 60% in size
Target sequence (P51450 whole entry, looked up, the tested form may be a part): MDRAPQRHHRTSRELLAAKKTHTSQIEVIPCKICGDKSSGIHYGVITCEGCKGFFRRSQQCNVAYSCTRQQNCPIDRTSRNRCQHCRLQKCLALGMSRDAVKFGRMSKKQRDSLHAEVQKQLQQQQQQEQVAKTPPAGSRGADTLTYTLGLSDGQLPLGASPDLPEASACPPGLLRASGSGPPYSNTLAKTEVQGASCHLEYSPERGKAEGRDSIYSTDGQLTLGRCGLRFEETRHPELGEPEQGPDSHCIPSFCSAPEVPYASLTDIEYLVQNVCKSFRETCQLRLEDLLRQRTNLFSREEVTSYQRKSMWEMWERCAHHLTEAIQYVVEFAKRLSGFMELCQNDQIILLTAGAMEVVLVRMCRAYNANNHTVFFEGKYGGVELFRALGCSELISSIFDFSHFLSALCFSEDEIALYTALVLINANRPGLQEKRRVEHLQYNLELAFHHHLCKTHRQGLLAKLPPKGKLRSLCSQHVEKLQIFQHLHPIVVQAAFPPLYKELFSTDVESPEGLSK
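A Gal4/UAS one-hybrid system in insect cells: metallothionein-promoter Gal4–ROR gamma fusion plus Photinus luciferase reporter. Copper sulfate 700 uM final, 20 hr ambient incubation, luminescent detection after 10 min with reagent.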
Active calls of the source: *; i = inactive; ? = inconclusive; / = not tested or not shown; [ ] = dose if it differs, or a comment. The call rests on the fitted dose curve; in most records, active means well fitted curve in the direction sought with a large enough effect; inconclusive means small, poorly fitted or top-dose-only effect, or another doubt; inactive means no such curve, though single readings can be large; an effect the other way counts as inactive or inconclusive. Potency means the concentration at half of the fitted maximal effect.

SMILES | VP16 counter | HepG2 tox | ATXN viability | ATXN2 expr inh | TGFb inhibitor | RORgamma inh
Nc1ccc(-c2nc3cc(N)ccc3s2)cc1 | ? | 3% | i | 21% | -12% | 7.9µM*
CC(=O)c1ccc(NC(=O)c2ccc(C)c(S(=O)(=O)N3CCOCC3)c2)cc1 | 7% | -10% | i | 6% | -6% | 2%
COc1ccc(CC(N)c2csc(NC(=O)c3cc(C(C)(C)C)oc3C)n2)cc1 (configuration not stated) | / | -103% | 28µM* | ? | ? | /
OC1CCCN(C(=S)Nc2ccc(SC(F)F)cc2)C1 (configuration not stated) | -1% | 7% | i | 27% | 14% | 12%
Cn1c(=O)c2c(nc(N/N=C/c3cccs3)n2C)n(C)c1=O | 18% | 3% | i | 21% | -2% | 28%
COc1ccc(NC(=S)NC(NC(=O)c2ccccc2Cl)C(Cl)(Cl)Cl)c([N+](=O)[O-])c1 (configuration not stated) | -5% | -35% | i | 29% | -18% | ?
CN(Cc1nc(-c2cccnc2)no1)S(=O)(=O)c1ccc(Br)cc1 | 11µM* | 3% | i | -9% | -16% | 40%
COc1ccc(/C=C/C(=O)NC(=S)NN2CCCCC2c2cccnc2)cc1OC (configuration not stated) | 16µM* | 3% | i | -3%[11.3 µM] | 8% | 13µM*
Cc1ccnc(NC(=O)c2ccc([N+](=O)[O-])s2)c1 | ? | -104% | i | -33% | 13µM* | -104%
CN(C)c1ccc(CN2CCC(C(=O)NC(c3ccc(F)cc3)c3ccc4ccccc4n3)CC2)cc1 (configuration not stated) | / | -84% | ? | ? | ? | /
CC1=NN(C(N)=S)C(=O)C1N=Nc1ccc(C)c(Br)c1 (configuration not stated) | 2.8µM* | -32% | ? | / | -27% | 0.71µM*
CC1CCN(C(=O)CSc2c3c(nc4ccc(Cl)cc24)CCCC3)CC1 | / | -29% | / | / | 16µM* | /
S=c1[nH]c(-c2ccc(Br)cc2)cn1CCc1ccccc1 | 20%[10 µM] | 12% | i | -2% | -18% | 6.3µM*
CCC[N+](C)(C)c1ccc(/C=C/c2ccnc3ccccc23)cc1 | / | -50% | / | / | 2µM* | /
Cc1ccc2oc(-c3ccco3)nc2c1 | 0% | 14% | i | 21% | ? | 0%
COc1ccc(CN2C[C@H]3CON(C)[C@H]3C[C@H]2c2ccc(-c3ccccc3)cc2)cc1 | / | -25% | i | -13% | 11µM* | /
CCCc1cc(C(=O)N2CCC(n3nccc3NC(=O)c3ccc(OC)cc3)CC2)no1 | -6% | 4% | i | 2% | 0% | 10%
CC[N+](C)(C)c1ccc(/C=C/c2ccc3ccccc3n2)cc1 | / | -56% | / | / | 6.3µM* | /
Cc1nc(-c2ccc(S(=O)(=O)N3CCN(C4c5ccccc5-c5ccccc54)CC3)s2)cs1 | 2% | 5% | i | -13% | 1% | 2%
CCCCN1C(=O)c2[nH]nc(-c3ccccc3O)c2C1c1ccc(OCc2ccccc2)cc1 (configuration not stated) | / | -70% | / | / | 3.5µM* | /
Clc1cccc(-c2nc3ccc(Cl)cn3c2Cc2ccsc2)c1 | / | -41% | i | 46% | 16µM* | /
O=C1CC(C2CCCO2)C(=O)N1c1ccccc1 (configuration not stated) | -6% | 9% | i | 0% | 0% | 10%
COc1ccccc1Oc1cn[nH]c1-c1ccc(OCC(=O)NN)cc1O | -1% | 6% | i | -11% | 0% | -26%
Cn1c(=O)c2c(nc(NCc3ccco3)n2C)n(C)c1=O | 8% | 8% | i | 4% | 0% | -1%
CCCCOc1cc(NCc2ccccc2)c2ncn(C(C)C)c2c1 | / | -54% | ? | -39% | 18µM* | /
SMILES | VP16 counter | HepG2 tox | ATXN viability | ATXN2 expr inh | TGFb inhibitor | RORgamma inh
O=c1[nH]c(Nc2ccccn2)cc2ccccc12 | / | -27% | i | 24% | 0% | /
c1ccc(-c2n[nH]c(-c3ccccn3)n2)nc1 | ? | -42% | i | -21% | -4% | ?
COc1ccc(OCCC(=O)Nc2nccs2)cc1 | ? | 1% | i | 12% | 9% | ?
COc1ccc(Cc2c(-c3ccco3)nc3c(C)cc(Br)cn23)c(C)c1 | / | -17% | ? | -26% | ? | /
O=C(NCCC(=O)N1CCc2ccccc21)c1ccccc1Cl | -3% | 14% | i | -1% | 3% | 10%
COC(=O)C1=C(C)N(C)C(=O)NC1c1cccc2ccccc12 (configuration not stated) | -6% | -16% | i | 2% | 19% | -25%
Cc1ccc(Cc2nc(-c3ccccn3)no2)cc1 | -15% | -1% | i | 26% | -6% | -54%
O=C(N/N=C\C=C\c1ccco1)c1cc(-c2ccc3ccccc3c2)n[nH]1 | 1µM* | -21% | ? | / | -22% | 2.2µM*
O=C(Nc1nc(-c2ccc(S(=O)(=O)N3CCOCC3)cc2)cs1)c1ccccc1 | -10% | -30% | ? | ? | -19% | 14%
O=C(NC(=S)NCCc1ccc(Cl)cc1)c1ccco1 | ? | -15% | i | -23% | -17% | 8.9µM*
FC(F)Oc1ccc(NC(=S)N2CCN(Cc3ccccc3)CC2)cc1 | -6% | -37% | i | -15% | ? | ?
Cc1csc(C(=O)NN)c1N(C)C | ? | 12% | i | 2% | 1% | 0.56µM*
CC(C)Oc1cccc(C(=O)NC(=S)Nc2ccccc2)c1 | 5µM* | -25% | i | 44% | 0% | ?
O=C(CSc1nc2[nH]ncc2c(=O)[nH]1)Nc1cc(C(F)(F)F)ccc1Cl | / | 1% | i | / | ? | /
CC(C)Oc1ccc(CCC(=O)N/N=C/c2ccncc2)cc1 | -6% | 22% | i | 1% | 14% | 20µM*
CC(/C=C/C=C/c1ccccc1)=N/NC(=O)c1ccc2c(c1)OCCO2 | 8% | 11µM* | i | 15% | 0% | -19%
Cc1ccccc1N1CCN(Cc2c[nH]c3ccccc23)CC1 | 7% | 10µM* | ? | ? | ? | -29%
CCN(Cc1ccccc1)Cc1c(O)ccc2c(=O)c(-c3ccc(Cl)cc3)coc12 | / | -4% | / | / | -10% | /
COc1cc(NC(=S)NC(=O)c2ccc(C(C)(C)C)cc2)ccc1NC(=O)c1cccs1 | 3.5µM* | -39% | ? | / | -2% | 3.2µM*
CCN(CC)CCOC(=O)c1ccc(NC(=O)c2cc3c(s2)-c2ccccc2OC3)cc1 | / | 10µM* | i | ? | 11µM* | /
